Here are results for ten compounds from PubChem BioAssay.

The nature of assay [1]: reducers of endogenous Her2 protein level, primary screen, SKBR3 breast tumor cells, AlphaScreen, ATP viability (AID 461;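 active = Her2 level under about 52% in both replicate screens, with viability over 70% of control, limit read from the data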;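 as to Her2 level: lower value means less Her2 protein in the cells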;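 as to viability: percent of carrier control wells set as 100% viability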). To be noted: 18-24 h, measured here: SKBR3 viability, ATP luminescence, at 10 µM.
Assay [2] concerns the target Receptor tyrosine-protein kinase erbB-2 (Homo sapiens) (UniProt P04626). The assay is described as above. To be noted: 18-24 h, at 10 µM, stronger effect = lower value.
Assay [3] in a line: SK-BR-3 cell growth inhibitors, pilot screen, 24 h, human (AID 572;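 active = viability at or below 10% of carrier control in both of two separate runs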;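 also: compound exposure lasted between 18 and 24 h rather than exactly 24 h; 100% = carrier-treated control wells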). To be noted: SK-BR-3 viability, CellTiter-Glo luminescence, at 10 µM, stronger effect = lower value.
A short description of assay [4]: HUVEC growth inhibition – cell-based, human, primary screen (AID 575;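 active = viability at or below 30% in both replicate assays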;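 also: 100% = median of untreated cell wells with 0.1% DMSO on each plate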). The note with it: HUVEC proliferation, CellTiter-Glo luminescence, 72 h; at 10 µM; stronger effect = lower value.
A short description of assay [5]: growth inhibitors of H69AR lung tumor, primary screen, human, duplicate replicates (AID 580;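 active = viability at or under a set limit in both replicates, limit being median viability minus 3 SD, cut at about 48% in these data, passing the limit was not always enough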;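 also: 100% = mean luminescence of untreated wells and 0% = no signal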). To be noted: H69AR lung tumor cells viability, ATP luminescence, 72 h; at 10 µM; stronger effect = lower value.
Assay [6] in a line: reversal of MRP1-mediated doxorubicin resistance, pilot screen, H69AR cells, doxorubicin co-treatment (AID 601). The note with it: CellTiter-Glo, 72 h, at 10 µM; for differential viability (reversal): stronger effect = higher value.
Assay [7] is described as follows: 384-well plate pilot, post-Golgi transport modulator project, inhibition of yeast transport mutant growth (AID 636; in the data active = inhibition above about 31%). To be noted: absorbance 615 nm, about 18 h, stronger effect = higher value.
Assay [8] is described as follows: growth suppression of yeast trafficking mutant, preliminary HTS, modulators of trafficking downstream of Golgi apparatus project, 1536-format plate, OD 615 nm (AID 637; in the data active = inhibition above about 30%). The note with it: yeast transport mutant growth, absorbance 615 nm, 18 h; stronger effect = higher value.
The nature of assay [9]: OD615 S. cerevisiae growth inhibition, permissive medium, pilot counter-assay, permissive growth control for S. cerevisiae lifespan shortening project (AID 705;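 active = growth inhibition above 25% in both replicates, a cutoff set 3 SD above the mean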). The note with it: OD615, 24 h, at 10 µM, stronger effect = higher value.
Assay [10] is described as follows: Restrictive medium S. cerevisiae growth inhibition, OD615, pilot screen of yeast lifespan reduction project, restrictive growth control (AID 706;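 active = growth inhibition above a set limit, 3 SD over mean compound inhibition, in both replicates, cut at about 43% in these data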;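 also: modified DeaD lifespan yeast strain shifted to restrictive glucose medium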). The note with it: OD615, 48 h, at 10 µM, stronger effect = higher value.
Assay [11] can be described thus: viability gain of MRP-1-high H69AR cells under doxorubicin, pilot screen, MRP-1 activator project, CellTiter-Glo, duplicate (AID 807;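 active = viability increase at or above a cutoff of the median across tested compounds plus 3 SD, cut at about 8.5% in these data, passing the limit was not always enough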;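 also: compound pretreatment 18-22 h then 72 h combined with doxorubicin; 0% = doxorubicin alone and 100% = vehicle without doxorubicin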). The note with it: H69AR viability with doxorubicin, CellTiter-Glo luminescence; at 10 µM; stronger effect = higher value.
Assay [12] in a line: growth suppression of beta-catenin knockout HCT116, pilot screen, human colon tumor cells (AID 823;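 active = cell viability at or below a set limit in both duplicate runs, the limit being the all-compound median minus 4 SD, cut at about 23% in these data, passing the limit was not always enough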;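 also: 0% = wells killed by 20 µM Hyamine and 100% = untreated DMSO cell wells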). The note with it: CellTiter-Glo, 60 h, at 10 µM, stronger effect = lower value.
A short description of assay [13]: growth suppression of PTEN-deleted HCT116, pilot screen, cell-based, HCT116 clonal line, CellTiter-Glo (AID 824;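 active = viability at or below 27.92% in each of two runs, the all-compound median minus 4 SD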;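 also: 0% = 20 µM Hyamine control and 100% = vehicle cell control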). The note with it: 60 h, at 10 µM, stronger effect = lower value.
Assay [14] is described as follows: inhibitors of the yeast RAM network, pilot screen, dse1pr::URA3 reporter, 5-FOA selection (AID 869;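 active = inhibition over a set limit, the all-compound mean plus 3 SD, in both replicate runs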;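 also: 0% = DMSO wells with no growth and 100% = 10 µM 1-NA-PP1 with full growth; RAM network block rescues cells from 5-FOA so hits raise OD615 growth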). To be noted: S. cerevisiae dse1pr::URA3 5-FOA growth, OD615, 2 d; at 10 µM; stronger effect = higher value; strain carries analog-sensitive mutant Cbk1 kinase.
Assay [15] in a line: RAM signaling pathway blockade in yeast – S. cerevisiae, Pdr1DBD-CYC8 efflux-inhibited sensitized strain, primary screen (AID 1298;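 active = RAM network inhibition above 8.4% in each of two replicates, 3 SD over the compound average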;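 also: 0% = DMSO untreated cells without growth and 100% = 10 µM 1-NA-PP1 full growth; higher means more yeast growth rescued from 5-FOA killing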). To be noted: S. cerevisiae cbk1-as DSE1-URA3 strain, 5-FOA growth OD615, 2 d; at 50 µM; stronger effect = higher value.
Setting [16] is: H69AR cells + 2 uM doxorubicin, measured here: viability with 2 uM doxorubicin, stronger effect = lower value.
[17] abbreviates: H69AR cells, compound alone cytotoxicity.

Records with an inconclusive call do not appear. Activity calls are given as the source filed them.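 The calls were made as follows, unless noted: active = viability loss from added drug above about 55%, and viability with drug at most 40%, in both replicates (limit read from the data, passing the limit was not always enough); inconclusive = both conditions met in only one replicate; inactive = neither replicate meets both conditions.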

Chain of Receptor tyrosine-protein kinase erbB-2 (Homo sapiens) (P04626 whole entry, looked up): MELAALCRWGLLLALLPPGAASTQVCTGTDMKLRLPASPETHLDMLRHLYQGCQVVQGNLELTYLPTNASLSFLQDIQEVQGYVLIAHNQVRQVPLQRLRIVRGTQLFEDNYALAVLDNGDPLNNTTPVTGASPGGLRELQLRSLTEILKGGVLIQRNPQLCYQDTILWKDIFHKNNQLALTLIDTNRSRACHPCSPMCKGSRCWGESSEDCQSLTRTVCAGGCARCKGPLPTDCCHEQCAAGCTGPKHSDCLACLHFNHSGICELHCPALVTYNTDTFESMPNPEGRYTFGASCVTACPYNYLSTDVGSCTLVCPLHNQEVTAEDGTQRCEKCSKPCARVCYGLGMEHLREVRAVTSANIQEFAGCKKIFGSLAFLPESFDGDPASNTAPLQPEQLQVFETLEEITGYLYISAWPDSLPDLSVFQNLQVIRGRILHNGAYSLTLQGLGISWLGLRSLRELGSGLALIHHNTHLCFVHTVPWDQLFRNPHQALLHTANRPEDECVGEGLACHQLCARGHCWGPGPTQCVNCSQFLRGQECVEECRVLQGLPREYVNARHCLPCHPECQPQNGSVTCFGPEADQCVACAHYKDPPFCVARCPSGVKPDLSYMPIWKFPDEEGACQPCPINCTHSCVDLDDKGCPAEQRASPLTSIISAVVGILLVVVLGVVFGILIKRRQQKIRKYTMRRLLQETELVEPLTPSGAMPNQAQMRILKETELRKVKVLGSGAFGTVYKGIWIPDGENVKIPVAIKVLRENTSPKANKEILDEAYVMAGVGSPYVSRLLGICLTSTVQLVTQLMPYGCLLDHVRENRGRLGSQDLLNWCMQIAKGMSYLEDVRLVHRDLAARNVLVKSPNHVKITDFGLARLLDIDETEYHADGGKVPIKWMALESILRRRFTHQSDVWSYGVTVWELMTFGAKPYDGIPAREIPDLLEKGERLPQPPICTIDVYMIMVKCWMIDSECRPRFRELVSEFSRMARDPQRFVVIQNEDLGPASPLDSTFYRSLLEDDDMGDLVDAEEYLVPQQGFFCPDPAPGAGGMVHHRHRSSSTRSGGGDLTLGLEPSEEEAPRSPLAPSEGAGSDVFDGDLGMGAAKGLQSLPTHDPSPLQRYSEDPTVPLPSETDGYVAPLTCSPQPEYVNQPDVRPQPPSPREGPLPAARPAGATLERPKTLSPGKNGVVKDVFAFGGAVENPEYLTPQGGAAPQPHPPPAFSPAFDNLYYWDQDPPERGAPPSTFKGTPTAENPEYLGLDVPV

Consider `Cn1c(=O)oc2cc(S(=O)(=O)N3CCCC(C(=O)NCC4COc5ccccc5O4)C3)ccc21` (centres undefined), for which the viability in assay [1] is 77%; in [3] it was 77% (inactive); in assay [4], 83.6% (inactive); in [5], 94% (inactive); in assay [6] (setting [16]), 90.9%; in assay [6] (setting [17]), 94%. For the same compound, the values for the viability in assay [12] and in [13] were 86% (inactive) and 90.4% (inactive), respectively. Also, the Her2 level in assay [2] was 79.5% (inactive). In addition, the differential viability (reversal) in assay [6] (H69AR cells + 2 uM doxorubicin) is 3.15% (inactive). Further, the figures for the inhibition in [7], in assay [8] and in assay [14] were 0.8% (inactive), -2.79% (inactive) and 0.04% (inactive), respectively. For the same compound, the growth inhibition in assay [9] is -11.9% (inactive); in assay [10], -20.4% (inactive). In addition, the viability increase in assay [11] was 3.09% (inactive). For the same compound, the RAM network inhibition in assay [15] is 4.73% (inactive).
As for `COC(=O)Cn1c(=NC(=O)CSCC(=O)Nc2cc(C)on2)sc2ccccc21`, the viability was 89% in [1]; 89% (inactive) in assay [3]; 90.4% (inactive) in assay [4]; 88.5% (inactive) in assay [5]; 85.5% in assay [6] (setting [16]); 88.5% in assay [6] (setting [17]). Besides, the viability in assay [12] is 99.3% (inactive); in assay [13], 96.9% (inactive). Further, the Her2 level in [2] is 90% (inactive). Also, in assay [6] (H69AR cells + 2 uM doxorubicin), the differential viability (reversal) is 3% (inactive). The inhibition in assay [7] is -5.07% (inactive); in assay [8], -3.5% (inactive). Also, the growth inhibition is -6.84% (inactive) in [9] and -19.8% (inactive) in [10]. Moreover, in assay [11], the viability increase was -0.92% (inactive). Moreover, in assay [15], the RAM network inhibition was 7.51% (inactive).
For the compound `CCOC(=O)N1CCN(C(=O)COc2ccc(S(=O)(=O)NC(C)C)cc2)CC1`, the viability in assay [1] was 96%; in assay [3] it was 96% (inactive); in [4] it was 106% (inactive); in assay [5], 90.3% (inactive); in assay [6] (setting [16]), 90%; in assay [6] (setting [17]) it was 90.3%. The viability is 96.2% (inactive) in assay [12] and 93% (inactive) in assay [13]. Also, in [2], the Her2 level was 105% (inactive). Also, in assay [6] (H69AR cells + 2 uM doxorubicin), the differential viability (reversal) is 0.365% (inactive). The figures for the inhibition in assay [7], in assay [8] and in assay [14] were -5.07% (inactive), 2.33% (inactive) and 1.71% (inactive), respectively. Further, the growth inhibition in assay [9] is -17.6% (inactive); in assay [10] it was -20.2% (inactive). The viability increase in [11] was -0.64% (inactive). Further, the RAM network inhibition in assay [15] was 7.54% (inactive).
On to `CC(c1ccccc1)n1cnc2ccccc21` (centres undefined), for which the viability was 82% in [1]; 82% (inactive) in assay [3]; 93.4% (inactive) in [4]; 93.5% (inactive) in assay [5]; 93.3% in assay [6] (setting [16]); 93.5% in [6] (setting [17]). Further, the figures for the viability in assay [12] and in assay [13] were 103% (inactive) and 95.2% (inactive), respectively. The Her2 level in [2] is 104% (inactive). For the same compound, in assay [6] (H69AR cells + 2 uM doxorubicin), the differential viability (reversal) was 0.135% (inactive). Also, the inhibition in assay [7] was -1.15% (inactive); in assay [8], 0.33% (inactive); in assay [14], -0.115% (inactive). The growth inhibition in [9] is -3.42% (inactive); in [10] it was 0.48% (inactive). In addition, the viability increase in assay [11] was -1.05% (inactive). Further, the RAM network inhibition in [15] was 0.83% (inactive).
For the compound `Cc1cccc(N2CCN(C(=O)Cn3nc(Cc4ccncc4)c4ccccc4c3=O)CC2)c1C`, the viability in assay [1] was 83%; in assay [3] it was 83% (inactive); in assay [4], 83.9% (inactive); in [5], 75.9% (inactive); in [6] (setting [16]), 83.5%; in [6] (setting [17]) it was 75.9%. The viability in assay [12] was 70.7% (inactive); in assay [13] it was 76% (inactive). Moreover, the Her2 level in assay [2] is 82% (inactive). Also, the differential viability (reversal) in assay [6] (H69AR cells + 2 uM doxorubicin) is -7.61% (inactive). The inhibition was -5.6% (inactive) in assay [7], 1.5% (inactive) in assay [8] and 0.445% (inactive) in assay [14]. The growth inhibition in assay [9] is 1.35% (inactive); in assay [10] it was 6.96% (inactive). Moreover, the viability increase in [11] is 1.06% (inactive). In addition, the RAM network inhibition in assay [15] is 3.21% (inactive).
For the compound `CCn1cc(SCC(=O)NCC2CCCO2)c2ccccc21` (centres undefined), the viability in assay [1] is 88%; in assay [3], 88% (inactive); in assay [4] it was 102% (inactive); in [5] it was 85.5% (inactive); in assay [6] (setting [16]), 94.9%; in [6] (setting [17]), 85.5%. Also, the results for the viability in [12] and in assay [13] were 94.8% (inactive) and 99.9% (inactive), respectively. The Her2 level in [2] was 93.5% (inactive). Further, in assay [6] (H69AR cells + 2 uM doxorubicin), the differential viability (reversal) is -9.37% (inactive). Further, the inhibition in [7] was -4.67% (inactive); in assay [8] it was -0.5% (inactive); in [14], 1.44% (inactive). Besides, the values for the growth inhibition in assay [9] and in [10] were 4.53% (inactive) and -6.71% (inactive), respectively. Further, the viability increase in [11] is -1.64% (inactive). The RAM network inhibition in assay [15] was 4.96% (inactive).
Consider `O=C(O)C1CC(=O)N(CCOc2ccccc2)C1` (centres undefined), for which the viability is 105% in assay [1]; 105% (inactive) in [3]; 111% (inactive) in assay [4]; 93.9% (inactive) in [5]; 97% in assay [6] (setting [16]); 93.9% in [6] (setting [17]). Also, the viability is 102% (inactive) in assay [12] and 100% (inactive) in assay [13]. Moreover, the Her2 level in [2] was 126% (inactive). Further, in assay [6] (H69AR cells + 2 uM doxorubicin), the differential viability (reversal) is -3.07% (inactive). In addition, the figures for the inhibition in [7], in assay [8] and in assay [14] were -3.51% (inactive), -2.62% (inactive) and 0.69% (inactive), respectively. Further, the values for the growth inhibition in [9] and in assay [10] were 2.4% (inactive) and 3.82% (inactive), respectively. The viability increase in assay [11] is 0.57% (inactive). Besides, the RAM network inhibition in [15] is 1.17% (inactive).
Consider `CCOC(=O)C1CCCN(C(=O)c2ccc(CS(=O)(=O)c3ccc(Br)cc3)o2)C1` (centres undefined), for which the viability in assay [1] was 85.5%; in assay [3], 85.5% (inactive); in assay [4], 79.5% (inactive); in assay [5], 95.6% (inactive); in [6] (setting [16]), 97.3%; in [6] (setting [17]) it was 95.6%. Besides, the viability was 100% (inactive) in assay [12] and 98.6% (inactive) in assay [13]. In addition, the Her2 level in assay [2] was 102% (inactive). Besides, the differential viability (reversal) in assay [6] (H69AR cells + 2 uM doxorubicin) is -1.7% (inactive). Besides, the figures for the inhibition in assay [7], in assay [8] and in [14] were -2.93% (inactive), -3.83% (inactive) and 1.39% (inactive), respectively. Also, the values for the growth inhibition in [9] and in [10] were -9.14% (inactive) and -18.5% (inactive), respectively. For the same compound, the viability increase in assay [11] was -1.86% (inactive). Moreover, the RAM network inhibition in assay [15] is 3.92% (inactive).
On to `COc1ccc(C2CC(=O)C(C=NCCCN3CCOCC3)=C(O)C2)cc1` (centres undefined), for which the viability in assay [1] is 84.5%; in assay [3], 84.5% (inactive); in assay [4], 102% (inactive); in [5] it was 99.3% (inactive); in assay [6] (setting [16]), 86.5%; in [6] (setting [17]), 99.3%. For the same compound, the viability was 103% (inactive) in assay [12] and 101% (inactive) in assay [13]. For the same compound, the Her2 level in assay [2] was 82.5% (inactive). Further, the differential viability (reversal) in assay [6] (H69AR cells + 2 uM doxorubicin) is 12.8% (inactive). Also, the inhibition was -1.15% (inactive) in [7], -1.33% (inactive) in assay [8] and 2.07% (inactive) in [14]. The values for the growth inhibition in assay [9] and in assay [10] were -0.615% (inactive) and 1.58% (inactive), respectively. For the same compound, the viability increase in assay [11] is 0.71% (inactive). Moreover, the RAM network inhibition in assay [15] was 3.01% (inactive).
Take `CC(C)C(=O)Nc1ccc(-c2nc3cccnc3o2)cc1`: the viability is 93.5% in assay [1]; 93.5% (inactive) in assay [3]; 128% (inactive) in assay [4]; 95.2% (inactive) in [5]; 99.4% in assay [6] (setting [16]); 95.2% in assay [6] (setting [17]). The viability in [12] was 101% (inactive); in assay [13], 104% (inactive). Besides, the Her2 level in [2] is 82% (inactive). Besides, the differential viability (reversal) in [6] (H69AR cells + 2 uM doxorubicin) was -4.14% (inactive). For the same compound, the figures for the inhibition in assay [7], in assay [8] and in assay [14] were 1.03% (inactive), -5.33% (inactive) and 2.22% (inactive), respectively. Moreover, the growth inhibition was -11.7% (inactive) in assay [9] and -2.21% (inactive) in assay [10]. In addition, the viability increase in [11] is 1.32% (inactive). Also, the RAM network inhibition in assay [15] was 1.35% (inactive).
